According to ChEMBL document CHEMBL3988442, “University of Dundee, Small-Polar-MMV Screening Library” (2021):
The campaign covered roughly 38,000 compounds. About 1,200 (3.2%) showed an effect of 50% or more. The median lay at about -58%. The full list was thinned out, with strong results kept by preference.

Each compound was assayed on Plasmodium falciparum (assay: Calibr Malaria Delayed Death Assay SOP). Conditions: concentration 4.99e-06 (unit not given; other assays of the set use mol/L).
Assay type: functional, organism-based
Set-up: scale not given: in the data most compounds retested in dose-response had high values
For `COc1ccc(OCCN(C)C(=O)c2ccc(OC)cc2O)cc1`, the “Percent Effect” value was -28.6%.
With `COc1ccc(-c2nnsc2C(=O)N2CCOCC2)cc1` the “Percent Effect” value was -93.54%.
For `COc1c(CNCc2cccc(Cn3cccn3)c2)c(C)nn1C`, the “Percent Effect” value was 6.408%.
In the case of `COc1c(CNCc2ccccc2Cn2cncn2)c(C)nn1C`, the “Percent Effect” value was -2.524%.
`COc1c(CNCc2ccccc2Cn2cccn2)c(C)nn1C` was tested, and the “Percent Effect” value was 54.96%.
In the case of `Cc1ccccc1Oc1ncccc1CNC1CCC1`, the “Percent Effect” value was 31.34%.
With `Cc1ccc(NC(=O)CN2CCOCC2)c(F)c1` the “Percent Effect” value was -28.6%.
For `CNS(=O)(=O)c1cccc(C(C)NCc2ccccc2OC)c1` (stereo not drawn), the “Percent Effect” value was 86.21%.
`COc1c(C)cnc(CN2CCC(C(=O)N(C)C)CC2)c1C` was tested, and the “Percent Effect” value was -25.53%.
For `CN(C)[C@H]1CCN(c2ccnc(C(=O)NCc3ccco3)c2)C1`, the “Percent Effect” value was -104.8%.
In the case of `Cc1cc(C[C@@H]2CCC[C@H]2NCc2cccc(F)c2F)on1.O=C(O)CC(O)(CC(=O)O)C(=O)O`, the “Percent Effect” value was -66.07%.
In the case of `CC(NCc1cn(CCC(N)=O)c2ccccc12)c1nncn1C` (stereo not drawn), the “Percent Effect” value was -188.2%.
`CC(C)NC(=O)CC1CC2(CCN(S(C)(=O)=O)CC2)c2ccccc21` (stereo not drawn) was tested, and the “Percent Effect” value was -30.05%.
In the case of `CNc1nnc(SCc2nnc(C(C)(C)C)o2)s1`, the “Percent Effect” value was -74.95%.
For `COc1cccc(CNC(C)c2ccc(-n3ccnc3)cc2)c1OC.Cl` (stereo not drawn), the “Percent Effect” value was 16.61%.
`Fc1ccccc1Sc1ccccc1CNC1=NCCN1.I` was tested, and the “Percent Effect” value was 76.79%.
With `CC(C)OCc1noc(C2CCCOC2)n1` (stereo not drawn) the “Percent Effect” value was -85.93%.
For `N#Cc1ccc(NCc2cccc(OCC3CCCO3)c2)nc1` (stereo not drawn), the “Percent Effect” value was -77.93%.
With `COc1cccc(CNCc2c(C)nc3sc(C)cn23)c1OC` the “Percent Effect” value was 20.21%.
For `O=C(NCC(O)CO)Nc1cc(Br)ccc1F` (stereo not drawn), the “Percent Effect” value was -140%.
For `COc1ccccc1N1CCC(CNS(=O)(=O)c2cccs2)C1` (stereo not drawn), the “Percent Effect” value was 4.169%.
In the case of `CNC(=O)N(C)CC1(c2ccc(Br)cc2)CC1`, the “Percent Effect” value was -138.2%.
`O=C(c1ccccc1)N1CC[C@H]2C[C@H](c3nnc(C4CC4)o3)O[C@@H]2C1` was tested, and the “Percent Effect” value was -87.6%.
With `COc1ccc(CN2C[C@@H](O)[C@](O)(CNC(=O)c3ccccn3)C2)cc1` the “Percent Effect” value was -63.46%.
With `Cc1cc(N2CCC(c3ncc[nH]3)CC2)cc(C)n1` the “Percent Effect” value was -30.44%.
`Cc1cccc(CN2CCC3(CCCN(Cc4cnn(C)c4)C3)C2)n1.O=C(O)C(F)(F)F.O=C(O)C(F)(F)F` (stereo not drawn) was tested, and the “Percent Effect” value was -27.4%.
In the case of `COc1ccc(CNc2c(N3CCN(C)CC3)c(=O)c2=O)cc1`, the “Percent Effect” value was -162.8%.
With `COc1ccc(C(C)CCNC2CCN(c3ccccn3)CC2)cc1` (stereo not drawn) the “Percent Effect” value was 67.25%.
For `CCC(c1ccc(F)cc1F)N1CCN(CCO)CC1` (stereo not drawn), the “Percent Effect” value was 33.11%.
In the case of `CNC(=O)c1cn(C)c(-c2nc3cc(NC(C)=O)ccc3n2C)c1OC`, the “Percent Effect” value was -25.75%.
`CN(C)[C@@H]1CCN(S(C)(=O)=O)[C@H]1Cc1ccccc1` was tested, and the “Percent Effect” value was 16.37%.
For `CCc1ccc(CN2CCNC(C(=O)N3CCN(C)CC3)C2)o1` (stereo not drawn), the “Percent Effect” value was -22.63%.
`CC(C)c1nnc2n1CC(CNCc1cccnc1)CC2` (stereo not drawn) was tested, and the “Percent Effect” value was -95.11%.
For `Cc1ccsc1C(Cc1ccccc1)NC(=O)CNC(=O)C1CC1` (stereo not drawn), the “Percent Effect” value was 68.17%.
`CCc1nn(C)c(Cl)c1CN1CCCC2(CC1)CN(C)C(=O)O2` (stereo not drawn) was tested, and the “Percent Effect” value was -46.66%.
In the case of `NC(=O)c1nc(-c2cccc(Cl)c2)oc1N`, the “Percent Effect” value was -143.3%.
`CO[C@@H]1CCN(Cc2ccoc2)[C@@H]2CN(Cc3ccco3)C[C@@H]21.O=C(O)C(F)(F)F.O=C(O)C(F)(F)F` was tested, and the “Percent Effect” value was 46.48%.
For `CCN1CCn2c(-c3cccc(F)c3)cnc2C12CCN(C(C)=O)CC2.O=C(O)C(F)(F)F`, the “Percent Effect” value was -93.41%.
In the case of `Fc1ccc(C2CN(CCc3ccncc3)CCO2)cc1` (stereo not drawn), the “Percent Effect” value was -59.94%.
`C[C@]1(O)CN(CCO)CC[C@@H]1Oc1cccc(F)c1` was tested, and the “Percent Effect” value was 63.55%.
For `CN(C)C[C@@H]1CN(Cc2ccccc2C#N)C[C@@H]1CO`, the “Percent Effect” value was -49.24%.
In the case of `COc1cc2c(cc1CN1CCCCC1CN1CCOCC1)CCC2` (stereo not drawn), the “Percent Effect” value was 64.85%.
With `Cc1ccc(NC(=O)Nc2cnc(N3CCN(C)CC3)nc2)cc1` the “Percent Effect” value was 58.27%.
For `CCN1CCC2(CC1)CC(NC(=O)N(C)C)c1cc(C)ccc12.O=C(O)C(F)(F)F` (stereo not drawn), the “Percent Effect” value was -8.453%.
With `N#Cc1cccc(S(=O)(=O)N2CC(CC(=O)O)c3ccccc32)c1` (stereo not drawn) the “Percent Effect” value was -122.6%.
`Cl.c1cc(CNCc2ccnc(N3CCOCC3)c2)c2c(c1)OCO2` was tested, and the “Percent Effect” value was -34.78%.
With `COCCN(CC1CC1)c1nc(CCN)nc2ccccc12` the “Percent Effect” value was 8.553%.
`CN(Cc1ncc(C(C)(C)C)o1)CC1CCCN1c1cccnn1` (stereo not drawn) was tested, and the “Percent Effect” value was 79.78%.
In the case of `CN1CCN(C(CNC(=O)c2ccc(Cl)cc2F)c2cccs2)CC1` (stereo not drawn), the “Percent Effect” value was 51.8%.
In the case of `COCCNc1nc(C2CCCC2)nc2c1CCNCC2`, the “Percent Effect” value was 52.24%.
For `Cc1ccc(CNC(C)(C)c2noc(C(C)(C)C)n2)o1`, the “Percent Effect” value was -93.54%.
With `CS(=O)(=O)NC[C@H]1Cn2c(-c3ccccc3)cnc2CO1` the “Percent Effect” value was -22.21%.
For `Cc1cccc(-n2cc(CNc3ncnc4c3CCNCC4)cn2)c1`, the “Percent Effect” value was 12.81%.
With `Cn1cc(CN2CCC3(CC2)CCN(C(=O)c2cscn2)C3)cn1.O=C(O)C(F)(F)F` the “Percent Effect” value was -97.69%.
For `CC(C)CC(NC(=O)c1ccco1)c1nnc2ccccn12` (stereo not drawn), the “Percent Effect” value was -178.4%.
With `C[C@@H]1CN(Cc2cn(C)nc2-c2ccccc2F)C[C@H](C)O1` the “Percent Effect” value was -119.2%.
`CCn1c(N)nc2cc(C(=O)NCCc3ccccc3F)cnc21` was tested, and the “Percent Effect” value was -271.4%.
With `OC1(CNC2CCN(c3ccccn3)CC2)CCc2ccccc21` (stereo not drawn) the “Percent Effect” value was 27.14%.
For `O=C(N1CCCC(n2cncn2)C1)C1(c2cccc(F)c2)CCC1` (stereo not drawn), the “Percent Effect” value was -129.3%.
For `CCn1cnnc1CNC(=O)N1CCN(c2cccc(C)c2)CC1`, the “Percent Effect” value was -132.8%.
`Cc1c(C(C)NC2CSCCSC2)cnn1-c1ccc(F)cc1F` (stereo not drawn) was tested, and the “Percent Effect” value was -8.599%.
With `COc1cc(CNC(C)Cn2cccn2)cc2c1OCO2.Cl` (stereo not drawn) the “Percent Effect” value was -35.84%.
For `COc1c(CNC2(c3ccc(Cl)cc3)CCC2)c(C)nn1C`, the “Percent Effect” value was 58.68%.
For `CN1CCC(NCC2(O)CCCN(Cc3ccccc3F)C2=O)CC1` (stereo not drawn), the “Percent Effect” value was 4.135%.
With `CC(CNC(=O)c1cc(C2CC2)nc2c1cnn2C)Cn1cccn1` (stereo not drawn) the “Percent Effect” value was -106.1%.
In the case of `CCOc1nn(CC)cc1-c1nnc(SCc2cccnc2)n1C`, the “Percent Effect” value was -73.46%.
`CCOc1ccc(Cl)cc1C(C(=O)O)N1CCCC1` (stereo not drawn) was tested, and the “Percent Effect” value was -0.3366%.
With `COc1ccc(CCNCc2ccco2)cc1OC` the “Percent Effect” value was 3.158%.
